Assay results: PubChem BioAssay (NCATS)
Records with an inconclusive call do not appear. A number with no mark means an inactive call. Active and inactive are the calls of the source. Calls come from the whole dose curve; as a rule, active = well fitted curve in the direction sought with a large enough effect; inconclusive = small, poorly fitted or top-dose-only effect, or another doubt; inactive = no such curve, though single readings can be large; an effect the other way counts as inactive or inconclusive.

Key:
[1] = BET inhibitor-based combinations targeting novel dependencies in MECOM-rearranged (r) AML: SET-2 cell line (AID 2202231); conditions: SET-2 AML cells viability, CellTiter-Glo luminescence, 48 h; viability: stronger effect = lower value, concentration not given here; note: nearly all actives have a fitted effect of over 35% in size;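 for viability: plate controls were DMSO treated cells for no effect and wells without cells for full effect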
Summary of the method: (§1)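 A 48 hr incubation preceded viability reading by CellTiter-Glo, with 15 min room-temperature development. Dose series had 11 points; normalization used DMSO and empty wells; AUC was computed and mean-centered per line as Z-AUC.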

[2] = BET inhibitor-based combinations targeting novel dependencies in MECOM-rearranged (r) AML: OCI-AML3 cell line (AID 2202232); conditions: Potency: OCI-AML3 viability; note: nearly all actives have a fitted effect of over 35% in size
Summary of the method: as §1

[3] = BET inhibitor-based combinations targeting novel dependencies in MECOM-rearranged (r) AML: MV-4-11 cell line (AID 2202233); note: nearly all actives have a fitted effect of over 45% in size
Summary of the method: (§2)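 Each compound is tested in an 11-point concentration series against 500 seeded cells/well for 48 hr. The luminescent viability signal is normalized to DMSO and blank wells, then reduced to AUC and a cell-line-centred Z-AUC.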

[4] = BET inhibitor-based combinations targeting novel dependencies in MECOM-rearranged (r) AML: HNT-34 cell line (AID 2202234); note: nearly all actives have a fitted effect of over 35% in size
Summary of the method: as §2

[5] = BET inhibitor-based combinations targeting novel dependencies in MECOM-rearranged (r) AML: UCSD-AML1 cell line (AID 2202235); note: nearly all actives have a fitted effect of over 40% in size
Summary of the method: as §2

[6] = BET inhibitor-based combinations targeting novel dependencies in MECOM-rearranged (r) AML: AML-191 cell line (AID 2202236; note: nearly all actives have a fitted effect of over 35% in size)
Summary of the method: as §1

[7] = BET inhibitor-based combinations targeting novel dependencies in MECOM-rearranged (r) AML: AML-194 cell line (AID 2202237; note: nearly all actives have a fitted effect of over 40% in size)
Summary of the method: as §1
Potency is the fitted concentration of half-maximal effect.

Structure (SMILES)	Potency [1]	Potency [2]	Potency [3]	Potency [4]	Potency [5]	Potency [6]	Potency [7]	viability [1] [%]
O=C1NC(=O)[C@@H](c2c[nH]c3ccccc23)[C@H]1c1cn2c3c(cccc13)CCC2	2.35 µM (active)	1.18 µM (active)	1.32 µM (active)	0.934 µM (active)	1.05 µM (active)	0.934 µM (active)	0.934 µM (active)	–
CCC(=C/[C@H](C)C/C=C/C(C)=C/[C@@H](C)C(=O)[C@@H](C)[C@H](O)[C@@H](C)C/C(C)=C/C(=O)O)/C=C/[C@@H]1OC(=O)C=C[C@@H]1C	0.0074 µM (active)	0.0042 µM (active)	0.003 µM (active)	0.0037 µM (active)	0.0033 µM (active)	0.003 µM (active)	0.0019 µM (active)	–
CN(C)C/C=C/C(=O)Nc1ccc(C(=O)N2CCC[C@@H](Nc3ncc(Cl)c(-c4c[nH]c5ccccc45)n3)C2)cc1	5.9 µM (active)	0.372 µM (active)	0.235 µM (active)	0.235 µM (active)	0.468 µM (active)	2.35 µM (active)	1.66 µM (active)	–
Nc1nc(=S)c2[nH]cnc2[nH]1	0.742 µM (active)	0.417 µM (active)	0.296 µM (active)	3.32 µM (active)	–	0.833 µM (active)	–	–
O=C(NOCCO)c1ccc2cncn2c1Nc1ccc(I)cc1F	18.6 µM (active)	0.0934 µM (active)	0.742 µM (active)	0.525 µM (active)	1.32 µM (active)	–	1.66 µM (active)	–
Clc1ccc(-c2nc3sccn3c2/C=N/OCc2ccc(Cl)c(Cl)c2)cc1	–	inactive	inactive	inactive	inactive	inactive	inactive	112
CC(C)(CO)n1cc(C(=O)c2cncc(NC(=O)Cc3ccc(Cl)cn3)c2)c2cnc(N)nc21	–	inactive	7.42 µM (active)	inactive	inactive	–	0.0833 µM (active)	125
CC(C)(NS(=O)(=O)c1ccc2c(Cl)cnc(N=C(N)N)c2c1)C(=O)O	–	inactive	inactive	inactive	inactive	–	inactive	117
C[C@H]1C[C@H]2[C@@H]3CCC4=CC(=O)C=C[C@]4(C)[C@H]3C(=O)C[C@]2(C)[C@@]1(O)C(=O)CO	–	inactive	inactive	inactive	inactive	–	inactive	116
CN1C(N)=N[C@](C)(c2cc(NC(=O)c3ccc(F)cn3)ccc2F)CS1(=O)=O	–	inactive	inactive	inactive	–	inactive	–	121
C[N+](C)(C)CC(=O)O	–	inactive	inactive	inactive	inactive	inactive	inactive	112
CCCS(=O)(=O)c1nc(NC2CC2)cc(-c2ccc3c(ccn3C3CC(C)(C)NC(C)(C)C3)c2)n1	2.21 µM (active)	2.78 µM (active)	2.48 µM (active)	3.12 µM (active)	–	3.12 µM (active)	–	–
CCOCOC[C@H](C[C@H](C)C(=O)NO)NC(=O)c1ccc(Oc2ccccc2)cc1	–	23.5 µM (active)	inactive	26.3 µM (active)	inactive	–	inactive	117
C[C@H]1O[C@H](O[C@H]2[C@H](O)[C@@H](O)[C@@H](O[C@H]3[C@H](O)[C@@H](O)C(O)O[C@@H]3CO)O[C@@H]2CO)[C@H](O)[C@@H](O)[C@@H]1N[C@H]1C=C(CO)[C@@H](O)[C@H](O)[C@H]1O (some centres not stated)	–	inactive	inactive	inactive	inactive	–	inactive	101
CC(C)(C)C(=O)OCOP(=O)(COCCn1cnc2c(N)ncnc21)OCOC(=O)C(C)(C)C	4.68 µM (active)	0.525 µM (active)	0.209 µM (active)	2.63 µM (active)	1.86 µM (active)	1.66 µM (active)	2.95 µM (active)	–
N=C1CCCN1Cc1[nH]c(=O)[nH]c(=O)c1Cl	–	inactive	inactive	inactive	inactive	–	inactive	111
CCCc1cc(C(=O)N[C@H](Cc2ccc(-c3cccc(OC(F)(F)F)c3)nc2)C(=O)N[C@@H]2CCNC2)sc1C	20.9 µM (active)	20.9 µM (active)	9.34 µM (active)	11.8 µM (active)	10.5 µM (active)	16.6 µM (active)	14.8 µM (active)	–
Nc1ccn([C@@H]2O[C@H](CO)[C@@H](O)[C@H]2O)c(=O)n1	–	inactive	16.6 µM (active)	inactive	inactive	–	inactive	117
